Most compounds without a hit are left out; they make up all but 7.4% or so of the library.
Rab9 promoter act: Rab9 promoter activation | Huh7 Rab9 promoter-luciferase reporter, luminescence, 24 h | Potency, µM (doses to about 9.22 µM), for inactives: at the top dose activation, negative = inhibition, usual class: activators | 320,000 compounds, 2.8% hits | AID 485297; further: % of control where 0% means no effect; nearly all actives have a fitted effect of over 60% in size
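Huh7 cells stably carrying a Rab9 promoter-luciferase reporter, 1500 cells per well in OP-MEM I with 10% FBS, treated with compound 24 hours at 37C. Luciferase activity read by luminescence after 10 minutes with Amplite reagent.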
NPC1 prom act: activates the NPC1 promoter; AID 485313; 320,000 compounds, 2.4% hits; Potency, µM (series often up to 9.22 µM), inactives show at the highest dose activation, hits mostly activators; Huh7 NPC1 promoter luciferase reporter, 24 h; further: % of control where 0% means no effect; nearly all actives have a fitted effect of over 60% in size
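Huh7 cells stably carrying NPC1 promoter–luciferase, plated in Opti-MEM with 10% FBS for 2 h, were exposed to compound in DMSO for 24 h at 37 °C; luciferase reagent was added for 10 min and luminescence read.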
ELG1 genotoxic: inducers of genotoxicity in HEK293T ELG1-luciferase cells. HEK293T ELG1-luciferase reporter, luminescence, 16 h. 330,000 compounds, 1.3% hits. AID 504466. Potency, µM (doses to about 46 µM), for the others: at the top dose activity change, positive = activation, actives largely listed as activators; further: % of control where 0% means no effect; nearly all actives have a fitted effect of over 60% in size
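Reporter readout depends on ELG1 protein level, which increases with genetic stress. After 16 hr compound exposure at 37 °C, luciferase activity was quantified using ONE-Glo.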
SMN2 splice up: SMN2 splice variant enhancement | 210,000 compounds, 2.8% hits | HEK293 SMN2-luciferase splicing reporter, luminescence, 30-36 h | Potency, µM (titrated, usually from 46.1 µM), for inactives: top-dose activity change, positive = activation, usual class: activators; further: % of control where 0% means no effect; nearly all actives have a fitted effect of over 55% in size
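HEK293 cells carry an SMN2 […]–luciferase reporter in which exon 7 inclusion puts luciferase in frame. Cells were plated 10-12 h before compound addition, then incubated 30-36 h at 37C. ONE-Glo luminescence was read; sodium butyrate at 4.5 mM final served as control.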
FLuc counter: firefly luciferase modulation, counter-screen for miR-21 project; P08659; purified FLuc, Km substrates, luminescence inhibition; Potency, µM (series often up to 57.5 µM), without a hit: at the top dose activity change, negative = inhibition, actives largely listed as inhibitors; 360,000 compounds, 6.9% hits; AID 588342;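 further: plate controls were vehicle for no effect and reference inhibitor for full effect; nearly all actives have a fitted effect of over 55% in size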
Target sequence (P08659 whole entry, looked up): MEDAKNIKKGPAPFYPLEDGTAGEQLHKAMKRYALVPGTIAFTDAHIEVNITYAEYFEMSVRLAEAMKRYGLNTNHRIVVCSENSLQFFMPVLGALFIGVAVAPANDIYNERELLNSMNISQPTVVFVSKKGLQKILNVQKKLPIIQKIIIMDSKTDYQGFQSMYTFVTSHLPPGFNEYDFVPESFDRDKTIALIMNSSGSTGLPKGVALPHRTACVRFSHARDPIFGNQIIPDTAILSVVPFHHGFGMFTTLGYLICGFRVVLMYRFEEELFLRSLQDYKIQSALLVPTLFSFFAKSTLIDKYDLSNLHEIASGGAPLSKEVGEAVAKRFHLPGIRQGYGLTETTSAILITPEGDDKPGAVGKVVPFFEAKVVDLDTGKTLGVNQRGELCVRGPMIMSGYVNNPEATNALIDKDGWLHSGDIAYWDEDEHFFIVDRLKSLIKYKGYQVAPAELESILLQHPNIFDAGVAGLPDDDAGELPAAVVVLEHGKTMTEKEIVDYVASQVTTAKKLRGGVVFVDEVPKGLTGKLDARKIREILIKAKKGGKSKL
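Purified P. pyralis luciferase, 10 nM final, with Km-level 10 uM D-luciferin and 10 uM ATP in 50 mM Tris acetate pH 7.5, 10 mM Mg acetate, 0.01% Tween-20, 0.05% BSA; 6-point qHTS titration about 60 µM downward; luminescence read.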
Active calls of the source: *; ? = inconclusive; nt = no result given; [ ] = remark or other dose. The call rests on the fitted dose curve; in most records, active means well fitted curve in the direction sought with a large enough effect; inconclusive means small, poorly fitted or top-dose-only effect, or another doubt; inactive means no such curve, though single readings can be large; an effect the other way counts as inactive or inconclusive. Potency means the concentration at half of the fitted maximal effect.

SMILES	Rab9 promoter act	NPC1 prom act	ELG1 genotoxic	SMN2 splice up	FLuc counter
N#Cc1nc(-c2cccs2)oc1NCCc1ccccc1	7%	18%	?	-7%	19µM*
CC(C)c1ccc(Nc2c(-c3ccccn3)nc3ccccn23)cc1	nt	nt	nt	-5%	-2%
O=[N+]([O-])c1cc(S(=O)(=O)N2CCCCC2)ccc1NCCCN1CCOCC1	3%	-4%	-1%	-12%	0%
CCN(CC)S(=O)(=O)c1ccc(C(=O)Nc2cc(C)cc(C)c2)cc1	0%	-2%	-1%	-9%	-12%
Cc1ccc(/C=C/C(=O)Nc2ccccc2C(N)=O)cc1	1.4µM*	2.8µM*	?	3.5µM*	0.85µM*
Cc1ccc(N=Nc2c(=O)[nH]n3c(=O)cc(C)[nH]c23)cc1	7%	6%	?	-37%	15µM*
COc1ccc(Cl)cc1NC(=O)c1noc2c1CCc1ccccc1-2	nt	nt	nt	0%	-3%
CCOc1ccc2nc(NC(=O)Nc3ccccc3)sc2c1	1.4µM*	?	?	11µM*	0.85µM*
Cc1ccc(/C=N\NC(=O)c2ccc3c(c2)OCO3)o1	?	?	?	nt	24µM*
CO[C@@H]1/C=C\O[C@@]2(C)Oc3c(C)c(O)c4c(c3C2=O)C(=N[C@H]2CC[C@H](O)O[C@@H]2C)C=C(NC(=O)/C(C)=C\C(=O)[C@@H]2C[C@@H]2[C@@H](O)[C@H](C)[C@@H](O)[C@H](C)[C@H](OC(C)=O)[C@@H]1C)C4=O	nt	nt	nt	-16%[9.22 µM]	nt
O=C(N/N=C/c1ccc(OCC(=O)N2CCCCC2)cc1)c1ccccc1	3%	1%	-3%	?	?
CCCn1cnc2c(sc3nc4c(cc32)CSC(C)(C)C4)c1=O	1.6µM*	2.8µM*	4.6µM*	13µM*	?
COC(=O)c1sccc1NC(=O)Nc1cc(C)cc(C)c1	-5%	4%	?	nt	7.6µM*
O=C(Nc1nccs1)c1ccc(COc2ccc(F)cc2)o1	?	?	3%	15%	15µM*
Cc1cccnc1NC(=O)Nc1ccc(Cl)cc1	4µM*	-8%	?	nt	4.3µM*
C[C@](O)(c1ccccc1)c1nccc2ccccc12	nt	nt	nt	-5%[9.22 µM]	nt
N#C/C(=C(/O)COC(=O)Cc1c[nH]c2ccccc12)c1nc2ccccc2[nH]1	-7%	-1%	0%	-11%	15µM*
Cc1cccc(NC(=O)C(C)Sc2nc3nc(C)cc(C)n3n2)c1 (centres undefined)	nt	nt	5%	nt	nt
Cc1ccc(C(=O)Nc2cccc(C(=O)N3CCOCC3)c2)cc1Cl	?	27%	?	nt	9.5µM*
c1ccc(-c2noc(-c3cccc4ccccc34)n2)nc1	28%	?	?	16µM*	0.76µM*
CCOc1ccc(N/C(C)=C/C(=O)c2ccc3c(c2)OCCO3)cc1	2.2µM*	3.2µM*	?	nt	5.4µM*
CCc1ccc(OCC(=O)Nc2ccc3oc(-c4ccc(OC)cc4)nc3c2)cc1	nt	nt	nt	12%	0%
CCOC(=O)C1CCN(C(=O)c2cc3c(ccc4ccccc43)o2)CC1	0.45µM*	2.5µM*	9.2µM*	nt	12µM*
O=S(=O)(Cc1ccccc1)NCCc1cccc(Cl)c1	8%	2%	-5%	nt	-2%
Cc1ccc(C(=O)N2CCC(C(=O)c3ccc(Cl)cc3)CC2)cc1	-6%	-1%	-7%	nt	-2%
SMILES	Rab9 promoter act	NPC1 prom act	ELG1 genotoxic	SMN2 splice up	FLuc counter
Cc1ccc(C(=O)Nc2ccn(Cc3ccc(F)cc3)n2)o1	?	?	19%	nt	15µM*
CN(C)C(=O)c1ccc(COc2ccccc2Br)o1	?	?	21µM*	8.9µM*	19µM*
Cc1sc2nc(CSCC(=O)NC3(C#N)CCCCC3)[nH]c(=O)c2c1C	-3%	4%	0%	nt	1%
COc1ccc(/C(N)=N/OC(=O)c2cccc([N+](=O)[O-])c2)cc1OC	-1%	1%	?	-13%	?
Cc1nc(NCc2ccccc2)c2nc(-c3ccccc3)n(CCN3CCCCC3)c2n1	nt	nt	nt	-36%	nt
NC(=O)c1ccccc1NC(=O)/C=C/C(=O)O	1%	-2%	2%	-27%	6%
COc1ccc(OCCn2c(=O)sc3ccccc32)cc1	?	?	?	?	19µM*
Cc1ccccc1NC(=O)CSc1cn(CC(=O)N(C(C)C)C(C)C)c2ccccc12	nt	nt	nt	nt	3%
CCCC(=O)Nc1ccc(C2C(=O)c3ccccc3C2=O)cc1	3.5µM*	1.6µM*	20%	nt	1.1µM*
